# Laboratory results: ChEMBL document CHEMBL3988442, “University of Dundee, Small-Polar-MMV Screening Library” (2021)
# How the values were obtained:
# [1] = target: T1, Aspartate--tRNA(Asp/Asn) ligase (Mycobacterium tuberculosis (strain ATCC 25618 / H37Rv)) (UniProt P9WFW3); assay: Assay for Asp RNA synthetase-1 from Mycobacterium tuberculosis; assay type: functional; parameters: scale not given: direction of the effect not stated beside the values; details: 30 µM; also: in the data most compounds retested in dose-response had high values
# T1 sequence (whole entry): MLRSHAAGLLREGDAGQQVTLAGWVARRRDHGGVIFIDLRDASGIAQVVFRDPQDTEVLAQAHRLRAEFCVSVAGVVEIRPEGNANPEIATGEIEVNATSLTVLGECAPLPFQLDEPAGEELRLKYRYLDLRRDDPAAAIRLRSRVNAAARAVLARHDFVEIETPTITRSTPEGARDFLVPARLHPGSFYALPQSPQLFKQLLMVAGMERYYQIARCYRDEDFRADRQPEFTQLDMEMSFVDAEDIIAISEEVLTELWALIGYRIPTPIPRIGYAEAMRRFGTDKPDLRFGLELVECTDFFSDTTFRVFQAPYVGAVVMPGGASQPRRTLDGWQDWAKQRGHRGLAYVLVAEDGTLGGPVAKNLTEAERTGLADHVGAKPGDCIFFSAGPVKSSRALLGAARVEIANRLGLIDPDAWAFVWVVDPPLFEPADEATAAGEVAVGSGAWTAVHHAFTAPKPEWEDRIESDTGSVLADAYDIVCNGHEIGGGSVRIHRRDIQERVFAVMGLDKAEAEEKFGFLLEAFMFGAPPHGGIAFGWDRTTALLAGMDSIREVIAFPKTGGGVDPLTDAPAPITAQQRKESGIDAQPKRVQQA
# [2] = target: Shiga toxin 2 (Escherichia coli O157:H7) (UniProt P09385+P09386); assay: E. coli 0.157:H7 Shiga Toxin SOP - stx2 screening assay; assay type: functional; parameters: scale not given: direction of the effect not stated beside the values; details: 30 µM
smiles,measurement,setting,value
Cc1nc(C)n(C2CCCN(C(=O)c3ccc(F)cc3F)C2)n1 (centres undefined),Percent Effect,[1],-6.88%
same,Percent Effect,[2],1.49%
O=C(Cc1ccc(F)cc1)N1CCn2cc(Cn3cccn3)nc2C1,Percent Effect,[1],5%
same,Percent Effect,[2],5.65%
CN(C)[C@@H]1CCN(C(=O)NC2CCCC2)[C@H]1Cc1cnn(C)c1,Percent Effect,[1],-2.75%
same,Percent Effect,[2],-11.7%
CN1CCN(Cc2ccccc2CNC(=O)c2ccc(Br)cc2F)CC1,Percent Effect,[1],2.64%
same,Percent Effect,[2],-9.7%
COC(=O)c1cccc(NS(=O)(=O)c2cnc(NC(C)=O)s2)c1,Percent Effect,[1],-3.37%
same,Percent Effect,[2],-26.3%
CC(NC(=O)N1CCCN(Cc2cccs2)CC1)c1cccnc1 (centres undefined),Percent Effect,[1],-7.21%
same,Percent Effect,[2],15.3%
Cn1cccc1C(=O)N1CCc2ncnc(N3CCCC3)c2CC1,Percent Effect,[1],-0.927%
same,Percent Effect,[2],-8.7%
NC(=O)c1ccc(S(=O)(=O)NC(=O)COc2ccc3c(c2)CCC3)cc1,Percent Effect,[1],-2.01%
same,Percent Effect,[2],13.5%
CC(=O)c1c(F)cccc1N1CCC(Cc2cccnc2)CC1,Percent Effect,[1],0.661%
same,Percent Effect,[2],-24.5%
CCC(CNC(=O)c1ccc(=O)[nH]n1)N1CCc2ccccc2C1 (centres undefined),Percent Effect,[1],2.11%
same,Percent Effect,[2],-11.6%
Cc1ccc(C(CNCC2CC2)N2CCOCC2)s1 (centres undefined),Percent Effect,[1],3.84%
same,Percent Effect,[2],-22.1%
COc1cc2cc(C(=O)O)n(C)c2cc1OC,Percent Effect,[1],-0.697%
same,Percent Effect,[2],-0.0542%
Cc1noc(C2CCN(C(=O)CCc3nccs3)CC2)n1,Percent Effect,[1],-2.48%
same,Percent Effect,[2],-79.2%
CNS(=O)(=O)c1ccc(C(=O)NCCNc2ncccn2)cc1,Percent Effect,[1],-1.6%
same,Percent Effect,[2],25.5%
O=C(NCCNc1cnccn1)N1CCCC1,Percent Effect,[1],-2.84%
same,Percent Effect,[2],2.11%
Cc1nc(-c2ccccc2)n(CC(=O)NCC(C)C)n1,Percent Effect,[1],-3.61%
same,Percent Effect,[2],22%
Cc1cccnc1NC(=O)NC(C)Cn1cccn1 (centres undefined),Percent Effect,[1],-3.52%
same,Percent Effect,[2],15.4%
Cc1c(C(=O)NC(CN2CCCC2=O)c2ccccc2)cnn1C (centres undefined),Percent Effect,[1],-1.08%
same,Percent Effect,[2],34%
COc1ccc(-c2nc(CN3CC(n4cc(C)cn4)C3)no2)cc1,Percent Effect,[1],6.9%
same,Percent Effect,[2],-20.1%
O=C(c1cccc(NCCO)c1)N1CCOCC1,Percent Effect,[1],7.13%
same,Percent Effect,[2],-69.6%
O=C(NCC1CC1)[C@H]1C[C@@H]2CN(S(=O)(=O)Cc3ccccc3)C[C@H]1O2,Percent Effect,[1],4.1%
same,Percent Effect,[2],-14.6%
CNC(=O)C1Cn2ccnc2C2(CCN(Cc3cccnc3)CC2)O1 (centres undefined),Percent Effect,[1],-0.0764%
same,Percent Effect,[2],3.87%
Cc1ccc(CN2CC(C(=O)N3CCCC3)C3(CCOCC3)C2)s1 (centres undefined),Percent Effect,[1],10.8%
same,Percent Effect,[2],-7.63%
Cn1cccc1C(=O)N1CCc2ncnc(C3CC3)c2CC1,Percent Effect,[1],0.574%
same,Percent Effect,[2],-1.81%
O=C1CC(c2ccccc2)c2snc(C(=O)O)c2N1 (centres undefined),Percent Effect,[1],-6.76%
same,Percent Effect,[2],-1.61%
CNC(=O)C1(CCCc2cccnc2)CCCCN1 (centres undefined),Percent Effect,[1],0.849%
same,Percent Effect,[2],0.867%
CCC1CN(CCC(=O)N(C)C)CCN1CCOC (centres undefined),Percent Effect,[1],2.89%
same,Percent Effect,[2],22.5%
CN1CCOC(CNC(=O)CCCOc2ccccc2F)C1 (centres undefined),Percent Effect,[1],-5.14%
same,Percent Effect,[2],-33.1%
CCc1ccc(O)c(C(=O)NC2CCN(C(=O)OC)CC2)c1,Percent Effect,[1],-2.88%
same,Percent Effect,[2],-48.7%
COc1ccc(OCCNCCn2cccn2)cc1,Percent Effect,[1],1.29%
same,Percent Effect,[2],-27.4%
COCCN1CCC(Cc2cncc(-c3ccc(C(=O)O)cc3)n2)C1 (centres undefined),Percent Effect,[1],4.51%
same,Percent Effect,[2],8.34%
CNC(=O)c1cccc(C2CNCCN2C(C)=O)c1 (centres undefined),Percent Effect,[1],-2.04%
same,Percent Effect,[2],-2.23%
Cc1nn(C)c(N2CCOCC2)c1CNC1CCc2cc(F)ccc21 (centres undefined),Percent Effect,[1],-1.16%
same,Percent Effect,[2],-5.02%
Cc1nc(C)n(CC2CCCN2Cc2nc(C3CC3)no2)n1 (centres undefined),Percent Effect,[1],0.278%
same,Percent Effect,[2],-16.4%
Cc1cnn(CCNCCCOc2ccccc2)c1,Percent Effect,[1],-1.12%
same,Percent Effect,[2],-1.37%
CC(=O)Nc1nc(C2CCN(C(C)=O)CC2)cs1,Percent Effect,[1],-1.69%
same,Percent Effect,[2],-0.268%
O=C(CN1CCCC1Cn1cncn1)NCCOc1cccc(F)c1 (centres undefined),Percent Effect,[1],-0.983%
same,Percent Effect,[2],18.7%
Cc1cc(C[C@@H]2COC[C@@H]2NC(=O)CN2CCCC2)on1,Percent Effect,[1],4.6%
same,Percent Effect,[2],-10.1%
CC(NC(=O)N(C)Cc1ccsc1)c1ccc2c(c1)CCC(=O)N2 (centres undefined),Percent Effect,[1],-2.72%
same,Percent Effect,[2],29%
CSCCC(=O)N1CCCC1c1ccsc1 (centres undefined),Percent Effect,[1],2.62%
same,Percent Effect,[2],4.03%
CC(Cn1cccn1)NC(=O)NCc1cccnc1OC1CCCC1 (centres undefined),Percent Effect,[1],-4.78%
same,Percent Effect,[2],-7.65%
C1CC1c1nsc(N2CCN(C3CC3)CC2)n1,Percent Effect,[1],2.04%
same,Percent Effect,[2],-7.43%
NS(=O)(=O)N1CCc2ccc(NC(=O)Cc3ccc(F)cc3)cc21,Percent Effect,[1],-5.84%
same,Percent Effect,[2],-15%
CC(C)c1nccn1C1CCCN(C(=O)c2ccc3[nH]nnc3c2)C1 (centres undefined),Percent Effect,[1],-3.89%
same,Percent Effect,[2],-22.6%
CC(NC(=O)CNCCn1cccn1)c1ccc2c(c1)CCCC2 (centres undefined),Percent Effect,[1],-4.86%
same,Percent Effect,[2],-9.4%
Cc1ccc(OCCC(=O)N2CCN(c3cnccn3)CC2)cc1C,Percent Effect,[1],-0.856%
same,Percent Effect,[2],-12.8%
O=C1NCCN(CC2CC2)C12CCN(Cc1ccco1)CC2,Percent Effect,[1],24.3%
same,Percent Effect,[2],-8.3%
Cc1nn(C)c(N(C)C)c1CNC(C)c1cccc(OC(C)C)c1 (centres undefined),Percent Effect,[1],-3.06%
same,Percent Effect,[2],-5.32%
Cc1nc(C2CCCN2CC(=O)N2CCCc3ccccc32)no1 (centres undefined),Percent Effect,[1],2.35%
same,Percent Effect,[2],-12.2%
O=C1CCc2cc(-c3csc(CCN4CCCC4=O)n3)ccc2N1,Percent Effect,[1],-0.577%
same,Percent Effect,[2],-10.4%
CN(CCCNc1cc(N2CCCC2CO)ncn1)S(C)(=O)=O (centres undefined),Percent Effect,[1],7.01%
same,Percent Effect,[2],-30%
Cc1ccc(CN2CC3(CCN(C(=O)c4cscn4)C3)C2)s1,Percent Effect,[1],-2.67%
same,Percent Effect,[2],-39.3%
Clc1snnc1CN1CCCC(Cn2cncn2)C1 (centres undefined),Percent Effect,[1],-2.43%
same,Percent Effect,[2],-33%
C[C@@H]1CN(C(=O)c2ccc(C#N)nc2)C[C@@]1(O)C1CC1,Percent Effect,[1],0.0335%
same,Percent Effect,[2],-1.27%
CNS(=O)(=O)Cc1ccc(CNC(=O)Nc2cccnc2)cc1,Percent Effect,[1],-0.514%
same,Percent Effect,[2],-38.8%
CNCC(=O)N1CC(c2cc(Nc3ncccn3)nc(C)n2)C1,Percent Effect,[1],-3.19%
same,Percent Effect,[2],-3.14%
O=S(=O)(c1ccccc1Cl)N1CCc2nc(C3CCNCC3)ncc2C1,Percent Effect,[1],-6.28%
same,Percent Effect,[2],-9.83%
